For 98 molecules, max response results are on record in PubChem BioAssay AID2314 (National Center for Advancing Translational Sciences (NCATS), 2010).

Values joined by “and” are separate entries in the source; they are usually repeats but may differ in a detail not shown here. Equal entries are not always repeated. Screen size: about 300,000 compounds; about 37,000 (12%) were called active. No stated cut-off is given here; in the data, active means max response mostly above about 13% (no sharp cut-off); inactive means mostly below about 14%. For the sample, actives were picked, then their nearest neighbours and some compounds at random.

The test can be described thus: Cycloheximide Counterscreen for Small Molecule Inhibitors of Shiga Toxin. Further: read at 38.3 µM for the half of the compounds with a filed dose; 0% is about no effect. Conditions: cell reporter, cycloheximide protein synthesis inhibition counterscreen; active compounds read high.
In the case of `COC(=O)c1ccccc1NS(=O)(=O)c1ccc2[nH]c(=O)[nH]c2c1`, the max response is -1.95% (inactive).
Regarding `COc1ccc(OC)c(NC(=O)CN(C)CCOc2ccc(Br)cc2)c1`, the max response was -3.46% (inactive).
As to `CN(c1ccccc1)c1nc(N)c([N+](=O)[O-])c(NCc2ccco2)n1`, the max response is 1.96% (inactive).
In the case of `CCOC(=O)c1ccc(CS(=O)c2ccc(Cl)cc2)o1` (stereo not drawn), the max response is 25.3% (active).
The result for `COC(=O)c1sccc1NS(=O)(=O)c1ccc(F)cc1F` reads -6.38% (inactive); that for `CCCC(C(=O)NCc1ccco1)N(C(=O)CNS(=O)(=O)c1ccccc1)C1CCCC1` (stereo not drawn), 2.82% (inactive).
The same measure for `Cc1nc(N2CCC(C)CC2)c2c(C)c(C(=O)Nc3cc(F)ccc3C)sc2n1`: 4.36% (inactive); for `COCCNc1nc(N)c([N+](=O)[O-])c(N2CCCCCC2)n1`: 3.03% (inactive); for `Cn1nccc1/C=N\NC(=O)c1ccc(Cl)cc1`: 14.7% (active).
The result for `CC(=O)Nc1ccc(NC(=O)CCCNC(=O)c2ccc(Cl)cc2)cc1` reads -0.304% (inactive).
`Cc1cc(C)n(S(=O)(=O)c2cccc([N+](=O)[O-])c2)n1`: the max response was 0.92% (inactive).
The result for `COc1ccc(/C=N\NC(=O)c2sc(N)nc2C)cc1OC` reads 16.4% (active); that for `O=C(Cn1c(COc2ccccc2)nc2ccccc21)Nc1cc(Cl)c(Cl)cc1Cl`, 6.88% (inactive); that for `Cc1cc(OC(C)C(=O)NC2CC(C)(C)NC(C)(C)C2)c2c(C)cc(=O)oc2c1` (stereo not drawn), 2.41% (inactive).
The result for `COC(=O)c1c(CCl)noc1C(=O)NC(C)C` reads -0.666% (inactive).
Regarding `COc1cccc(CNC(=O)c2cccnc2Sc2ccc(Cl)cc2)c1`, the max response is 0.861% (inactive).
For the molecule `CC(=O)Nc1ccc(/C=N/Nc2ccc(C(=O)c3c(C)cc4ccccn34)cc2[N+](=O)[O-])cc1`, the max response was 3.53% (inactive).
Regarding `CCOc1ccc(S(=O)(=O)NCc2ccc3c(c2)OCO3)cc1C`, the max response is -1.1% (inactive).
For `Nc1ccccc1SCc1cc([N+](=O)[O-])cc2c1OCOC2`, the max response is 24.7% (active).
Turning to `Cc1ccc2c(c1)C(c1ccccc1)N(C(=O)c1ccc(S(=O)(=O)N3CCOCC3)cc1)CC(=O)N2` (stereo not drawn), the max response was -1.59% (inactive).
As to `O=C(NCc1cccc(C(F)(F)F)c1)c1cccc(S(=O)(=O)N2CCN(Cc3ccccc3)CC2)c1`, the max response was -5.35% (inactive).
For the molecule `COC(=O)c1c(NC(=O)CCCC(=O)O)sc2c1CCCCC2`, the max response is 1.25% (inactive).
For `Cc1cc(=O)n2nc(N3CCC(C(=O)Nc4c(F)c(F)c(F)c(F)c4F)CC3)sc2n1`, the max response was 4.09% (inactive).
Take `COC(=O)c1ccccc1NC(=O)c1ccc(C#N)cc1`: the max response was 14.4% (inactive).
Turning to `O=C(Cn1c(N2CCN(C/C=C/c3ccccc3)CC2)nc2ccccc21)c1ccccc1`, the max response is 8.47% (inactive).
Regarding `COc1ccc(C(=O)N/N=C(\C)CC(=O)Nc2ccc(Cl)cn2)cc1`, the max response was 28.3% (active).
Consider `Cc1ccc(C23CC4CC(CC(C(=O)NCC(=O)O)(C4)C2)C3)cc1`, for which the max response is -6.43% (inactive).
The result for `COc1cc(NS(=O)(=O)c2ccc(NC(=S)NC(=O)c3ccc(Br)cc3)cc2)ncn1` reads 0.589% (inactive).
The result for `CCOc1cccc(/C=C/c2ccc3ccccc3n2)c1OC(C)=O` reads 25.2% (active).
`O=C(/C=C/c1ccc2c(c1)OCCO2)c1ccc(O)cc1`: the max response is 36.6% (active).
Consider `Cc1c(N=Nc2ccc(N(C)C)cc2)c(=O)n(-c2ccccc2)n1C`, for which the max response was 24.4% (active).
For `COc1ccc(/C=N/NC(=O)c2ccc3c(c2)OCCO3)c(OC)c1`, the max response was 56% (active).
The result for `O=C(CNCc1ccc(F)cc1)Nc1ccccc1-c1ccccc1` reads -4.19% (inactive); that for `Cc1nnc(NC(=O)C(c2ccccc2)c2ccccc2)s1`, -6.29% (inactive).
Consider `Cc1ccc(S(=O)(=O)NCc2ccc(C(=O)NC3CCC(C)CC3)cc2)cc1` (stereo not drawn), for which the max response is -10.9% (inactive).
The result for `COc1ccc([N+](=O)[O-])cc1N(CC(O)Cn1nnc2ccccc21)S(=O)(=O)c1ccc(C)cc1` (stereo not drawn) reads 10.2% (inactive); that for `CC(C)c1ccc(S(=O)(=O)NC2CCCC2)cc1`, -3.21% (inactive).
On to `NS(=O)(=O)c1cccnc1Nc1cccc(Cl)c1`, for which the max response was 5.31% (inactive).
Regarding `CN1CCN(/N=C/c2ccc(C#N)cc2)CC1`, the max response was 24.2% (active).
As to `CCCCC(O)(CCCC)C(=O)NN(C(=O)CCl)c1ccccc1`, the max response is 4.18% (inactive).
In the case of `O=C(CN1CCN(c2ccccc2)CC1)Nc1ccc(F)cc1`, the max response is 0.655% (inactive).
The result for `Cc1ccccc1OCCC(=O)OCC(=O)NC(C)c1ccccc1` (stereo not drawn) reads 1.95% (inactive); that for `CCOc1cc(/C=C2\C(=N)N3N=C(C)SC3=NC2=O)ccc1OCCOc1ccccc1`, -1.53% (inactive); that for `Cc1cc(Oc2ccccc2)nc(N2CCOCC2)n1`, 11.6% (inactive).
Consider `Brc1ccccc1/C=N/Nc1nc2ccccc2o1`, for which the max response is 35.3% (active).
The same measure for `O=C(Oc1cccnc1)c1cc2ccccc2oc1=O`: -1.97% (inactive); for `CCCC1(C(=O)OCC)NC(c2ccc(N(C)C)cc2)C2C(=O)N(c3ccc4c(c3)OCCO4)C(=O)C21` (stereo not drawn): -5.79% (inactive).
The result for `O=C(NCc1ccc2c(c1)OCO2)c1cc(F)c(F)cc1Cl` reads 16.6% (inactive); that for `CN(C)c1ccc(Nc2c3c4c(cccc4n(C)c2=O)C(=O)c2ccccc2-3)cc1`, 3.88% (inactive).
As for `C/C(CC1CC(C)(C)OC1=O)=N/Nc1nc(-c2ccccc2)cs1` (stereo not drawn), the max response was 24.7% (active).
Take `Cc1cccc(C)c1NC(=S)N(Cc1cccnc1)Cc1ccccc1Cl`: the max response was -3.98% (inactive).
On to `COc1ccc(S(=O)(=O)N2CCOCC2)cc1C(=O)NC1CCCCC1`, for which the max response is -2.56% (inactive).
The result for `COc1ccccc1/C=C/C(=O)NC1CC2CCC1C2` (stereo not drawn) reads 14.3% (active).
The same measure for `COc1ccccc1N(C)C(=O)c1cc(S(=O)(=O)N2CCc3ccccc32)cn1C`: 0.704% (inactive); for `CCC(=O)Nc1nnc(S(=O)(=O)N2CCCc3ccccc32)s1`: 1.29% (inactive).
For `Cc1cc2c(cc1S(=O)(=O)NCc1ccc(Cl)cc1)OCC(=O)N2`, the max response was 1.87% (inactive).
As to `COc1ccc(-n2cnnc2SCC(=O)Nc2cccc(S(N)(=O)=O)c2)cc1`, the max response is -5.17% (inactive).
Consider `CC(C)(C)OC(=O)N/N=C/c1cn(-c2ccccc2)nc1-c1cccnc1`, for which the max response is 17% (inactive).
`COc1ccc(/C=N/NC(=O)C(C)N(c2ccc(OC)cc2)S(C)(=O)=O)cc1` (stereo not drawn): the max response is -4.86% (inactive).
The same measure for `Cc1ccc(-c2noc(CN3CCN(Cc4ccccc4)CC3)n2)cc1`: 9.63% (inactive); for `CCN(Cc1ccccc1)C(=O)CN1C(=S)NC(C)(C)CC1C` (stereo not drawn): -3.52% (inactive); for `CCC(=O)Nc1ccc(Nc2nc(Cl)nc(Nc3ccc(NC(=O)CC)cc3)n2)cc1`: -3.17% (inactive).
Regarding `COc1ccc(CNC(=O)c2cc(C(=O)C3CC3)c[nH]2)cc1`, the max response was -0.249% (inactive).
As for `COC(=O)c1c(NC(=O)CN2C(=O)NC(CCc3ccccc3)C2=O)sc2c1CCCCC2` (stereo not drawn), the max response is -2.51% (inactive).
Regarding `COc1ccccc1CNC(=O)c1cc(=O)c2ccccc2o1`, the max response is 28.7% (inactive).
Regarding `Cc1c(CCC(=O)O)c(=O)oc2c(C)c(OCc3ccccc3Cl)ccc12`, the max response is 1.9% (inactive).
Take `COc1cccc(/C=N/Nc2cc(C)nc(-c3ccccc3O)n2)c1O`: the max response was 28.6% (active).
Take `COC(=O)c1cc(OC)c(OC)cc1NC(=O)CSc1ccc(C)cc1`: the max response was -2.51% (inactive).
`CCOC(=O)c1c(S(=O)(=O)NCC(=O)Nc2ccc(C)cc2)c(C)n(C)c1C`: the max response is -0.626% (inactive).
Consider `CC1C(=O)Nc2ccc(S(=O)(=O)N3CCN(c4ccccc4F)CC3)cc2NC1=O` (stereo not drawn), for which the max response was -4.25% (inactive).
Consider `COc1ccc(CN(Cc2ccc(OC)cc2)C(=O)c2cccs2)cc1`, for which the max response is 4.04% (inactive).
The same measure for `Cc1cccc(NS(=O)(=O)c2cc(Cl)ccc2Cl)n1`: -0.991% (inactive); for `CCN1CCN(c2ccc(NC(=O)c3cnccn3)cc2)CC1`: 26% (active).
Consider `CCCCN(C)CCCNC(=O)c1cc(-c2cccs2)nc2ccccc12`, for which the max response was -4.95% (inactive).
Turning to `CCOC(=O)c1c(-c2ccccc2)oc2ccc(OCC(N)=O)cc12`, the max response is -1.21% (inactive).
For the molecule `COc1cc(OC)cc(C(=O)Nc2nnc(SCC(=O)NCC3CCCO3)s2)c1` (stereo not drawn), the max response was 5.61% (inactive).
With `OC(COc1ccc2ccccc2c1)CN1CCOCC1` (stereo not drawn), the max response is 24% (active).
Turning to `COc1ccccc1C1CCN(C(=S)Nc2ccc(Br)cc2)CC1`, the max response is 21.5% (active).
In the case of `NC(=O)CN1CCCC1c1ccc2c(c1)OCCO2` (stereo not drawn), the max response was 10.4% (inactive).
Consider `O=C1OC2(CCCCC2)CC2=C1C1O[C@](c3ccsc3)(Cc3ccccc31)O2`, for which the max response was -3.19% (inactive).
Take `Cn1c(Nc2ccccc2)cc(=O)n(C)c1=O`: the max response is -4.74% (inactive).
As for `COc1cc(C(=O)Nn2c(CC(C)C)nc3ccccc3c2=O)cc(OC)c1OC`, the max response was -3.7% (inactive).
Turning to `CC(C)C(=O)OCC(=O)Nc1ccc2c(c1)CCC2`, the max response was 2.17% (inactive).
As to `COC(=O)c1c(NC(=O)CN(c2ccc(C)c(C)c2)S(C)(=O)=O)sc2c1CCCC2`, the max response is -3.45% (inactive).
The result for `COc1ccc(NC(=O)CC2C(=O)NC3CCCCC3N2C(=O)c2ccc(F)cc2)cc1` (stereo not drawn) reads -1.58% (inactive).
With `CC(=O)Nc1ccc(CN2CCN(Cc3ccc(F)c(F)c3)C(CCO)C2)cc1` (stereo not drawn), the max response was -0.733% (inactive).
In the case of `CCOc1ccc(N2C(=O)/C(=C/c3ccc(C)o3)N(C)C2=S)cc1`, the max response was -2.62% (inactive).
For the molecule `COc1ccc2c3c1O[C@H]1C[C@@H](O)C=C[C@@]31CCN(C)C2`, the max response is -0.885% (inactive) and -4.86% (inactive).
Turning to `O=C(NNc1c2ccccc2nc2ccccc12)c1cc2ccccc2cc1O`, the max response was -1.17% (inactive).
As for `COc1cc2ccccc2cc1C(=O)Nc1ccc(S(=O)(=O)Nc2cc(C)on2)cc1`, the max response is -2.65% (inactive).
`CCCCNC(=S)NNC(=O)c1cc(C)on1`: the max response is -1.9% (inactive).
Consider `CCOc1cccc(-c2nnc(SCC(=O)NC3CC3)n2C)c1`, for which the max response was 5.85% (inactive).
As to `O=C(NCCCN1CCOCC1)c1ccc(N2CCCC2)c([N+](=O)[O-])c1`, the max response is 1.3% (inactive).
As for `CC(C)=CCCC1(C)C=Cc2c(ccc3c2[nH]c2cc(O)c(C)cc23)O1` (stereo not drawn), the max response was 14% (active).
Consider `CSc1nc(C)cc(SC(C(C)=O)C(=O)Nc2ccccc2)n1` (stereo not drawn), for which the max response is 31.9% (active).
The result for `CCCC[C@]12Cc3cc(OC)c(OC)cc3C(O1)C1=C(CC3(CCCCC3)OC1=O)O2` reads -1.97% (inactive).
For the molecule `Cc1csc(NC(=O)CN2CCCCCC2)n1`, the max response is 2.46% (inactive).
`CCOC(=O)N1CCN(Cc2nc3cc(NC(C)=O)ccc3n2C)CC1`: the max response is -2.56% (inactive).
